Test results taken from ChEMBL document CHEMBL1201862, “PubChem BioAssay data set” (2004).
The campaign covered roughly 400,000 compounds. About 2,100 (0.53%) were called active. Another 14% or so got no clear call; they are omitted. How the calls were made is not given here. The sample as a whole holds a higher share of actives than the screen did.

Biological target: Ataxin-2 (Homo sapiens) (UniProt Q99700)
Test: qHTS for Inhibitors of ATXN expression.
Format: functional

Chain of Ataxin-2 (Homo sapiens) (Q99700 whole entry): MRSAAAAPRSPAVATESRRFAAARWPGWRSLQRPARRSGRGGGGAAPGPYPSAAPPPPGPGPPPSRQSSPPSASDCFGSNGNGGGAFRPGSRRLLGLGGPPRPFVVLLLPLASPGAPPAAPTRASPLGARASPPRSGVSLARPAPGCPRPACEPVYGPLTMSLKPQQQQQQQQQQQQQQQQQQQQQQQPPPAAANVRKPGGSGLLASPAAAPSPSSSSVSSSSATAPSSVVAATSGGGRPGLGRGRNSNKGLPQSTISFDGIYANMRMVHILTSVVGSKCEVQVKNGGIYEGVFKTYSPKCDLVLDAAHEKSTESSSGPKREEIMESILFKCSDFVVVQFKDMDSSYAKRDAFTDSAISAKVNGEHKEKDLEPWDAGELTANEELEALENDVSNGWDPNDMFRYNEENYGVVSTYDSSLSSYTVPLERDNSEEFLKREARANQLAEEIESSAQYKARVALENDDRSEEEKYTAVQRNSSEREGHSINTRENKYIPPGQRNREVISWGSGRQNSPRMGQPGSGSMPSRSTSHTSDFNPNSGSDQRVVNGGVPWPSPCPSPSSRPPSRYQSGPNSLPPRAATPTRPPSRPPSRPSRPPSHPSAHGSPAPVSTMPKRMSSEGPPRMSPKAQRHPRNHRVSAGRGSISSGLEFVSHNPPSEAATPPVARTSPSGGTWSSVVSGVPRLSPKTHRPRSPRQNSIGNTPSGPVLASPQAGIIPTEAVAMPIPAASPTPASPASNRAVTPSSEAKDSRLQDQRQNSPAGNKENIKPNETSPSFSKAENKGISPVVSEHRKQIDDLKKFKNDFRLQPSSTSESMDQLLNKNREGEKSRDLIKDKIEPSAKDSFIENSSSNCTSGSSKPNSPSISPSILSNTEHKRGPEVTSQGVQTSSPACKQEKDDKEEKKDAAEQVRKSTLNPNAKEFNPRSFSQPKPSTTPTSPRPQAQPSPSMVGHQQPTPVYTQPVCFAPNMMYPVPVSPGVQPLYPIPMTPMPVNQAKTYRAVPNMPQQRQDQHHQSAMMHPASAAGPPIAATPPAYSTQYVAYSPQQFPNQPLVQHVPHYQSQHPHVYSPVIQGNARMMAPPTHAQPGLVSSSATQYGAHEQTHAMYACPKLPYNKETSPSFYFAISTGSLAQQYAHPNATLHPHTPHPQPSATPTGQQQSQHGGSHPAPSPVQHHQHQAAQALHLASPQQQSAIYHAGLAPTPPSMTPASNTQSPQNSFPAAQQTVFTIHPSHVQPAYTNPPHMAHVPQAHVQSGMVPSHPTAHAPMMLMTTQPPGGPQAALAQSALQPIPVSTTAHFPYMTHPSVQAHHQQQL

| SMILES | Potency |
| --- | --- |
| O=C(NNC(=O)c1cc2cc(Br)ccc2oc1=O)c1ccc(O)cc1O | inactive |
| CCCCc1c(-c2ccccc2OC)ncn1CCc1ccc(OC)cc1 | 39.8 µM (active) |
| CCCCCn1c(-c2cccc(C)c2)nc2ccccc21 | 35.5 µM (active) |
| COCCn1c(SCC(=O)NC2CC2)nc2ccccc21 | inactive |
| CCNc1nc(C)c(CN(C(C)=O)c2ccccc2)nc1C#N | inactive |
| CC1CCC2C(=O)N(c3ccc(C(=O)Oc4cccc5cccnc45)cc3)C(=O)C2C1 (stereo not drawn) | inactive |
| CN(C)c1nc(NC(C)(C)C)nc(SCC(=O)Nc2ccccc2)n1 | inactive |
| Cc1ccccc1C1N=C2Oc3ccccc3C=C2C(=O)N1 (stereo not drawn) | inactive |
| Cc1ccc(-c2cc(C(=O)Nc3ccccn3)c3ccccc3n2)o1 | inactive |
| CC(=O)Nc1ccc(NS(=O)(=O)c2cc(-c3cnc(C4CC4)o3)ccc2C)cc1 | inactive |
| CN(C)Cc1c(O)ccc2cc(-c3nc4ccccc4n3C)c(=O)oc12 | inactive |
| COc1ccc(NC(=O)CSc2nc3ccsc3c(=O)n2Cc2ccccn2)c(OC)c1 | inactive |
| Cc1c(OC(C)C(=O)NCCN2CCOCC2)ccc2c3c(c(=O)oc12)CCC3 (stereo not drawn) | inactive |
| CCN(Cc1ccc(OC)c(F)c1)C(=O)/C=C/c1ccc(S(=O)(=O)N2CCOCC2)cc1 | inactive |
| COc1cccc(-c2nn(-c3ccccc3)cc2CN(C)Cc2c(C)nc3ccccn23)c1 | 39.8 µM (active) |
| COc1ccc(C)cc1NC(=O)c1cc2c(=O)n3ccccc3nc2n1C | inactive |
| CCCCCOc1ccc(Br)cc1CSC(=N)N | 35.5 µM (active) |
| COc1ccc(C[C@H]2CN3C(=NC[C@@H]3Cc3ccc(O)cc3)N2CCNC(=O)c2ccc(C)c(Br)c2)cc1 | 39.8 µM (active) |
| COC(=O)c1cn(C(=O)c2cc(C)cc(C)c2)c2ccccc12 | inactive |
| Cc1noc(C)c1COC(=O)c1cc(S(=O)(=O)N2CCOCC2)ccc1F | inactive |
| COc1ccc(CN(C(=O)c2snc(C(N)=O)c2N)C(C)C(=O)NCc2ccc(F)cc2)cc1 (stereo not drawn) | inactive |
| COc1ccccc1C=CC(=O)C=Cc1ccccc1OC | 16.8 µM (active) |
| Cc1ccc(CNC(=O)c2cc3c(=O)n4ccccc4nc3n(CC3CCCO3)c2=N)cc1 (stereo not drawn) | inactive |
| CCN(CC)c1cc(C)c(C#N)c2nc3ccccc3n12 | inactive |
| Cc1ccc(CN2C(=O)CCC2C(=O)N2CCN(c3ccccc3)CC2)cc1 (stereo not drawn) | inactive |
| CCOc1ccc(OCC)c(NC(=O)CN(c2ccc(C)cc2)S(=O)(=O)c2c(C)n[nH]c2C)c1 | 35.5 µM (active) |
| CN1CCc2c(sc(NC(=O)c3ccc(S(=O)(=O)N4CCCCCC4)cc3)c2C(N)=O)C1 | inactive |
| Cc1cc(NC(=O)C(C)SCC(=O)O)no1 (stereo not drawn) | inactive |
